In the supplement of paper PMC10338343:
± gives the standard deviation.

system: MILI (PIWIL2) piRISC loaded with piRNA #1 (26 nt); assay: pre-steady-state target cleavage rate (min^-1); guide: piRNA #1 5'p-UGAGGUAGUAGGUUGUAUAGUAUCCA; MIWI and MILI are mouse PIWI proteins and EfPiwi is from a freshwater sponge; tags in brackets are library labels; higher = faster piRNA-guided slicing of the target; details: auxiliary factor: 500 nM mouse GTSF1
Summary of the method: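 A burst-and-steady-state fit was used to obtain the pre-steady-state cleavage rate. The input data were sequencing reads of uncleaved targets, normalised to depth and to weakly complementary targets, from a […] transcribed, DNA-blocked target RNA library mixed with 1 nM active affinity-purified piRISC holding one synthetic guide, with or without 500 nM GTSF1 partner protein, in HEPES–potassium acetate buffer at 33 °C for 0–8 or 0–960 min. Three trials were pooled and k3 was capped at 0.0001 min^-1.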
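Further: 1 nM active piRISC with 0.1 nM target library at 33 °C single turnover.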

| Sequence | pre-steady-state target cleavage rate |
| --- | --- |
| GGAGACGAUACUAUUCAACCUACUUCCUCA | 0.0306 ± 0.0097 |
| GGAGACGAUUCUAUACAACCAACUACCUCA | 0.00752 ± 0.0023 |
| GGAGACCAUACUAUACAACCUUCUACCUGA | 0.00324 ± 0.0032 |
| GGAGACCUUACUAUACAACCUUCUACCUCA | 0.00711 ± 0.0021 |
| GGAGACGAUGCUAUACAACCUACUACCUCA | 0.194 ± 0.021 |
| GGAGACCUUACUGAUACAACCUACUACCUCA | 0.0968 ± 0.011 |
| GGAGACCUAACCUAUACAACCUACUACCUCA | 0.107 ± 0.056 |
| GGAGUGGAUACUAUACAACCAACUACCUGA | 0.00303 ± 0.0022 |
| GGAGACGAUACUAUUCAAGCUACUACCUCA | 0.23 ± 0.015 |
| GGAGACCAUACUAUACAACCUACUACCUGA | 0.155 ± 0.023 |
| GGAGUGGAUACUAUUCAACCUACAACCUCA | 0.0706 ± 0.01 |
| GGAGUGGAUACUAUACAACCAUACUACCUCA | 0.00751 ± 0.003 |
| GGAGACCUAUCUAUACAACCCACUACCUCA | 0.0169 ± 0.0041 |
| GGAGACGAUACUAUACAACCAACUACGUCA | 0.00504 ± 0.0028 |
| GGAGUGGAUACUAUACAACCUACUACCUCA [g2:g26:cont:t1A] | 0.2 ± 0.011 |
| GGAGACGAUACUUUACAACCUACUUCCUCA | 0.019 ± 0.0078 |
| GGAGAUGAUACUAUACAACCUACUACCUCA | 0.198 ± 0.013 |
| GGAGACCUAACUAUACAACCUACUACCUGA | 0.108 ± 0.03 |
| GGAGACCUAACUAUACAACCUAAUACCUCA | 0.0504 ± 0.013 |
| GGAGUGGAUACUAAACAACCUACUACCACA | 0.113 ± 0.011 |

| Sequence | pre-steady-state target cleavage rate |
| --- | --- |
| GGAGUGGAUACUAUACUACCUACUACCUCA | 0.196 ± 0.0088 |
| GGAGACCAAACUAUACAACCUACAACCUCA | 0.12 ± 0.035 |
| GGAGACCAUACUAUACAACCUACAUACCUCA | 0.146 ± 0.018 |
| GGAGACGAUACUAUACUAGCUACUACCUCA | 0.198 ± 0.011 |
| GGAGACCAAUCUAUACAACCUACUACCUCA | 0.117 ± 0.02 |
| GGAGAGGAUACUUUACAACCUACUACGUCA | 0.0429 ± 0.0069 |
| GGAGAGGAAAGUAUACAACCUACUACCUCA | 0.0417 ± 0.0061 |
| GGAGACCUUACUAUACAACCGACUACCUCA | 0.00424 ± 0.0031 |
| GGAGAGGAUACUAUACAAGCUACUAGCUCA | 0.0601 ± 0.013 |
| GGAGACGAUACUAUACAACCUAAUACCUCA | 0.103 ± 0.015 |
| GGAGAGGAUACUAUACAUGCUACUACCUCA | 0.0905 ± 0.01 |
| GGAGACCAUACUAUACAACCUACUACCCUCA | 0.22 ± 0.024 |
| GGAGACCUAUCUAUACAACCUACUACCGCA | 0.174 ± 0.021 |
| GGAGAGCAUACUAUACAACCUACUACCUGA | 0.112 ± 0.017 |
| GGAGACGAUACUAUACAACCUACCACCUCA | 0.122 ± 0.018 |
| GGAGACCAUACUAUACGACCUACUACCUCA | 0.0852 ± 0.016 |
| GGAGACGAUACUAUUCAACCUACUAGCUCA | 0.0651 ± 0.01 |
| GGAGACGAUACUAUACCAACCUACUACCUCA | 0.0605 ± 0.013 |
| GGAGACGAUACUAUACAACUCUACUACCUCA | 0.00377 ± 0.0022 |
| GGAGACCAUACUAUACAACCUACUACGAGA | 0.0759 ± 0.019 |
